Target: RFX3
Assay: pooled miR-30 sensor sort-seq; sequence = guide strand
Settings: shRNA
Also: reference of the scale not given here.

**Q.** With TAGAATTTGACAACAGTCGACC as the sequence, how does the sensor-assay potency score (higher = more potent) read?
**A.** -0.732

**Q.** How did the sensor-assay potency score (higher = more potent) turn out when TTGACAACAGTCGACCTTCAGG was run?
**A.** -0.926

**Q.** With AATTTGACAACAGTCGACCTTC as the sequence, how does the sensor-assay potency score (higher = more potent) read?
**A.** 0.318

**Q.** With TAAATTTTCAACTTAAGCCCAA as the sequence, how does the sensor-assay potency score (higher = more potent) read?
**A.** 0.019

**Q.** TTGAAGATTCACAACAACGTCC was tested. Which sensor-assay potency score (higher = more potent) did it give?
**A.** 0.274

**Q.** Which sensor-assay potency score (higher = more potent) does the source give for TTGTTGTTCGGATTGCTCCATT here?
**A.** -0.745

**Q.** For TTGTTGTACTGGTACTTGCTGT, which sensor-assay potency score (higher = more potent) is on record?
**A.** -0.28

**Q.** For TTGGTATAGACAGTATCGCTTC, which sensor-assay potency score (higher = more potent) is on record?
**A.** -0.105

**Q.** Which sensor-assay potency score (higher = more potent) does the source give for TAAATCACCAAACTCGCCCATG here?
**A.** -0.686

**Q.** With TACACCAAGACTAACAATCAAC as the sequence, how does the sensor-assay potency score (higher = more potent) read?
**A.** -1.04

**Q.** Which sensor-assay potency score (higher = more potent) does the source give for TTCTAGTCTCTGAACCATGTTG here?
**A.** -0.714

**Q.** For TTAAGTGTTGTAAAAATCCTTC, which sensor-assay potency score (higher = more potent) is on record?
**A.** -0.411

Target: RGS13
Assay: as above
Settings: shRNA

**Q.** How did the sensor-assay potency score (higher = more potent) turn out when TAGAAATTCTGCTCCACCGTGA was run?
**A.** 0.617

**Q.** Which sensor-assay potency score (higher = more potent) does the source give for TTCCTGATGATAGTCTCTCTTG here?
**A.** -0.749

**Q.** How did the sensor-assay potency score (higher = more potent) turn out when TAGGTTTCACATGCCATCCAGA was run?
**A.** -0.935

**Q.** How did the sensor-assay potency score (higher = more potent) turn out when TTAATTGAACTACATAGGCTTG was run?
**A.** -0.858

**Q.** How did the sensor-assay potency score (higher = more potent) turn out when ATGATAGTCTCTCTTGTCGAAC was run?
**A.** -1.51

**Q.** For TAGTCTCTCTTGTCGAACTGTC, which sensor-assay potency score (higher = more potent) is on record?
**A.** -0.609

**Q.** Which sensor-assay potency score (higher = more potent) does the source give for TTTTGGTACATTTCTGACTTTA here?
**A.** -0.566

**Q.** How did the sensor-assay potency score (higher = more potent) turn out when TTGAATATTCTCGTCACTGTGC was run?
**A.** 0.436

**Q.** With TTAAATTTTCAAAAGACTGGGC as the sequence, how does the sensor-assay potency score (higher = more potent) read?
**A.** -0.0917

**Q.** Which sensor-assay potency score (higher = more potent) does the source give for ATAGTCTCTCTTGTCGAACTGT here?
**A.** -0.257

**Q.** How did the sensor-assay potency score (higher = more potent) turn out when TCTGACTTTAGAAATCTGGGGT was run?
**A.** 0.865

**Q.** How did the sensor-assay potency score (higher = more potent) turn out when TTAATGAACATAATAGTAGGAA was run?
**A.** 0.19

Target: RGS6
Assay: as above
Settings: shRNA

**Q.** TTATTTTGCATTGTCCTCTTAC was tested. Which sensor-assay potency score (higher = more potent) did it give?
**A.** -0.243

**Q.** TTGTCATCTTGCATCTTTGTAA was tested. Which sensor-assay potency score (higher = more potent) did it give?
**A.** -0.676

**Q.** How did the sensor-assay potency score (higher = more potent) turn out when TCTGTCTTGTCTTTTTTCCGGT was run?
**A.** 0.0231

**Q.** How did the sensor-assay potency score (higher = more potent) turn out when TTGGCTGAGTACATGCACCGGG was run?
**A.** 0.473

**Q.** For TTTCAAACAATGTCTGTCGATC, which sensor-assay potency score (higher = more potent) is on record?
**A.** -0.513

**Q.** How did the sensor-assay potency score (higher = more potent) turn out when TAATCTGCCAGTTCCAGCCTTG was run?
**A.** -0.407

**Q.** For TTTTCAAACAATGTCTGTCGAT, which sensor-assay potency score (higher = more potent) is on record?
**A.** -0.396

**Q.** TAAACTTTCAGCCACTTTGGAC was tested. Which sensor-assay potency score (higher = more potent) did it give?
**A.** -0.804

**Q.** TTCTGCTTCATAATCTGCCAGT was tested. Which sensor-assay potency score (higher = more potent) did it give?
**A.** -0.422

**Q.** How did the sensor-assay potency score (higher = more potent) turn out when TAATCTCAAGTGATAGTCGTGA was run?
**A.** 0.294

**Q.** Which sensor-assay potency score (higher = more potent) does the source give for TCAAACGTCGACATTTTCGGAT here?
**A.** -0.513

**Q.** With TTTGACACACACACACAGGGAA as the sequence, how does the sensor-assay potency score (higher = more potent) read?
**A.** 0.653

Source: the OligoGym collection
